Compound activity: PubChem, National Center for Advancing Translational Sciences (NCATS)
12-LOX inh: blocks human arachidonate 12S-lipoxygenase; P18054; purified 12hLO, xylenol orange hydroperoxide absorbance; Potency, µM (doses to about 108 µM), actives largely listed as inhibitors; actives 1.1% (n = 580,000); AID 1671190
Target sequence (P18054 whole entry, looked up): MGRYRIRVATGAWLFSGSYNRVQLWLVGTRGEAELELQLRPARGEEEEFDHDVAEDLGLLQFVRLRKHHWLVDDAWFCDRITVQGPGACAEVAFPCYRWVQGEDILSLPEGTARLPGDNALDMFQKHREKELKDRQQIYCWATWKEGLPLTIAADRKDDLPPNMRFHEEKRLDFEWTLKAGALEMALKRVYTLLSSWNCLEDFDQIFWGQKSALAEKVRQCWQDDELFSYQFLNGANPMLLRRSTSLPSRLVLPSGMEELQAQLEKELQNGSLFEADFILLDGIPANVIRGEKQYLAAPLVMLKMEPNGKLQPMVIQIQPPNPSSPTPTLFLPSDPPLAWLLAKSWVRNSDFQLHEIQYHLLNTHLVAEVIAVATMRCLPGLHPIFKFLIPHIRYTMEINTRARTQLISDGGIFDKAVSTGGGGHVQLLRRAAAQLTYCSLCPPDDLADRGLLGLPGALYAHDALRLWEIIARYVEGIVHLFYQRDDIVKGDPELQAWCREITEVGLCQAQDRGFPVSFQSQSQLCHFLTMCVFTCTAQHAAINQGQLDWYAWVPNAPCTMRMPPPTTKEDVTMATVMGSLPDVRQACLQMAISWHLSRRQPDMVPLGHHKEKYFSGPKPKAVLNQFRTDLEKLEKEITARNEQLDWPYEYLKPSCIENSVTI
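Purified human 12hLO (150 nM final) in 25 mM Hepes, 0.01% Triton X-100, pH 7.0 was preincubated 15 min at room temperature with compound. Then 40 uM arachidonic acid was added, 30 min. Hydroperoxide was read by Fe-XO absorbance ratio 573/405 nm.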
EPAC1 antag: blocks human EPAC1 exchange factor | O95398 | EPAC1 GEF assay, Rap1b-BODIPY-GDP exchange fluorescence | Potency, µM (highest dose often 115 µM), usual class: inhibitors | actives 0.14% (n = 360,000) | AID 720709; further: nearly all actives have a fitted effect of over 50% in size
USP1 inh: USP1/UAF1 (human) deubiquitinase inhibition | actives 0.23% (n = 390,000) | recombinant USP1/UAF1, Ub-Rhodamine cleavage fluorescence | Potency, µM (doses to about 57.1 µM), usual class: inhibitors | O94782; further: nearly all actives have a fitted effect of over 60% in size
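USP1/UAF1 complex at 1 nM was preincubated with compound for 15 min at room temperature, then Ub-Rho substrate (150nM final) was added. Fluorescence (480/540 nm) was read kinetically, 6 reads every 60 seconds.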
EPAC2 agonist: agonists of human EPAC2 (RAPGEF4) | actives 0.079% (n = 360,000) | EPAC2 activation, biochemical qHTS; response scale: 100% = 6.5 mM cAMP response | Potency, µM (doses to about 154 µM), usual class: activators | Q8WZA2; further: nearly all actives have a fitted effect of over 50% in size
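In this primary screen, activation is scored as increased exchange of BODIPY-GDP from Rap1B by 100 nM EPAC2, with 50 uM GDP as competitor. Signal is normalized to the 6.5 mM cAMP agonist control.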
EPAC1 ag: agonists of human EPAC1; Potency, µM (doses to about 154 µM), most hits filed as activators; actives 0.073% (n = 360,000); EPAC1 agonist qHTS, biochemical assay; response scale: 100% = response to 6.5 mM cAMP; O95398; AID 720707; further: nearly all actives have a fitted effect of over 60% in size
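Multi-concentration qHTS readout: loss of Rap1B-bound BODIPY-GDP fluorescence driven by 100 nM EPAC1 with excess GDP (50 uM), monitored kinetically at room temperature; agonist response expressed relative to 6.5 mM cAMP.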
EPAC2 antag: blocks human EPAC2 exchange factor; Q8WZA2; EPAC2 GEF exchange of Rap1B-BODIPY-GDP, fluorescence; Potency, µM (series often up to 114 µM), actives largely listed as inhibitors; actives 0.18% (n = 360,000); further: nearly all actives have a fitted effect of over 45% in size
Hits are given with their value; 0 = inactive; ? = inconclusive; - = no result shown; ! = a repeat was not active. Shown are actives, neighbours in structure and some others; about 1.3% of the full set was active somewhere. The call rests on the fitted dose curve; in most records, active means well fitted curve in the direction sought with a large enough effect; inconclusive means small, poorly fitted or top-dose-only effect, or another doubt; inactive means no such curve, though single readings can be large; an effect the other way counts as inactive or inconclusive.

SMILES	12-LOX inh	EPAC1 antag	USP1 inh	EPAC2 agonist	EPAC1 ag	EPAC2 antag
CCOc1ccc(NC2=CC(=O)CCC2)cc1	0	0	0	0	0	0
COC(=O)Cc1c(C)c2cc(Cl)c(OC(=O)c3ccco3)cc2oc1=O	0	0	0	0	0	0
CSc1ccc(/C=N/Nc2ccc(F)cc2)cc1	1.26µM	-	-	-	-	-
COc1ccc(OCC(=O)NC(=S)NNC(=O)COc2ccc(Br)cc2Cl)cc1	14µM	0	0	0	0	0
O=S(=O)(Cc1ccc(Cl)cc1)Nc1nc2c(s1)CCCC2	0	-	-	-	-	-
CCOc1cc(/C=C2\C(=O)ON=C2C)ccc1OCc1ccccc1	?	0	0	0	0	0
Cc1cccc(NC(=S)NCCc2ccccc2)n1	20µM	0	0	0	0	0
CCCn1c(N)c(N(CCOC)C(=O)c2cccc(OC)c2)c(=O)[nH]c1=O	0	-	-	-	-	-
Fc1ccc(-c2c[nH]c(=S)n2Cc2ccccc2)cc1	50µM	0	0	0	0	0
CN1CCc2cccc3c2[C@H]1Cc1ccc(O)c(O)c1-3	1.4µM!	0	0	0	0	0
Cc1ccc(S(=O)(=O)C=CS(=O)(=O)c2ccc(C)cc2)cc1	8.91µM	0	0	0	0	0
COC(=O)CC1C(=O)NCCN1S(=O)(=O)c1ccc(Br)cc1 (centres undefined)	0	-	-	-	-	-
N#CC1=C(N)OC2=C(C(=O)CC(c3ccc(Cl)cc3)C2)C1c1ccccc1Cl (centres undefined)	16µM	-	-	-	-	-
O=C(COc1ccc2c(=O)c(-c3ccccc3)coc2c1)N1CCN(c2ccccc2)CC1	0	-	-	-	-	-
CC(CC(=O)O)c1ccc(C(F)(F)F)cc1 (centres undefined)	0	-	-	-	-	-
CCc1ccc(C(=O)NCCOC)o1	0	-	-	-	-	-
C=C(C)C1CC=C(C)/C(=N\NC(=S)Nc2ccc(C)cc2)C1 (centres undefined)	22.4µM	0	0	0	0	0
COc1ccc(/C=C(/C#N)c2nc3ccccc3[nH]2)cc1Cl	0	-	-	-	-	-
Cc1[nH]c2ccc(C(=O)OC(C)C(=O)N3CCOCC3)cc2c1C (centres undefined)	0	-	-	-	-	-
CCOc1ccc(NC(=O)c2cc3n(n2)CC(c2ccc(Cl)cc2)OC3)cc1 (centres undefined)	0	-	-	-	-	-
CC1CN(Cc2ccccc2)c2ccccc2NC1=S (centres undefined)	35µM	0	0	0	0	0
CCCCn1c(N)c(N(CCOC)C(=O)c2cc(-c3ccc(OC)c(OC)c3)nc3ccccc23)c(=O)[nH]c1=O	16µM	0	0	0	0	0
CCCC(NC(=S)NCC1CCCO1)C12CC3CC(CC(C3)C1)C2 (centres undefined)	39.8µM	0	0	0	0	0
COCCn1cnnc1SCc1csc(-c2cc(Br)ccc2OC)n1	15.8µM	-	-	-	-	-
Oc1c(Br)cc(/C=N/n2c(-c3ccccc3)n[nH]c2=S)c(O)c1Br	-	0	0	0	0	0
SMILES	12-LOX inh	EPAC1 antag	USP1 inh	EPAC2 agonist	EPAC1 ag	EPAC2 antag
COc1cccc(CNC(=O)Cc2c(C)nc3ccccc3c2C)c1	0	-	-	-	-	-
O=C(COC(=O)c1ccc(O)cc1O)c1ccc(Cl)cc1	44.7µM	0	0	0	0	0
COc1ccc(S(=O)(=O)N(CC(=O)N2CCN(C)CC2)c2ccccc2OC)cc1	0	-	-	-	-	-
CC(C)C(=O)NC(=S)/C=C1/N(C)c2ccccc2C1(C)C	35µM	0	0	0	0	0
Cc1c2c(nc3ccccc13)CCSC2	4.5µM	-	-	-	-	-
S=c1sscc1-c1ccccc1	5.6µM	0	0	0	0	0
Oc1c(Br)cc(/C=N/Nc2ccc(Cl)nn2)cc1Br	?	25µM	0	0	0	0
O=C(O)c1cccc(NC(=S)N/N=C/c2ccccc2OCc2ccc(Br)cc2)c1	15.8µM	?	?	0	0	?
CC(=O)NC1(C(F)(F)F)C(=O)N(Cc2ccccc2)C(C)=C1C(=O)c1ccccc1 (centres undefined)	0	-	-	-	-	-
O=C(NC1CCCCCC1)c1ccc2c(c1)CC(=O)N2Cc1ccc(F)cc1	0	-	-	-	-	-
